Ba CapD inh – CapD enzyme inhibition. purified CapD enzyme, fluorescence intensity read-out; hits give low values. z-score (no concentration beside the values). 0.23% of 140,000 active. AID 492967; in the data active means z-score mostly below about -2.9, no sharp cut-off; inactive means mostly above about -1.9
Hits are given with their value; . = inactive. Shown is part of a subset that was picked to be rich in hits.

SMILES	Ba CapD inh
COC(=O)c1ccc(Br)o1	.
CCc1ccc(C2=CC(=O)C=CC2=O)cc1	.
O=C(O)CCCCc1cccs1	.
O=C(NN1S(=O)(=O)c2ccccc2S1(=O)=O)c1cscn1	-6
O=C(O)c1ccc2[nH]c3c(c2c1)CSCC3	-7.4
O=C(OCC(=O)c1cc(Cl)ccc1Cl)c1cccc(O)c1	.
CCOc1ccc(NC(=O)CC2C(=O)N(Cc3ccco3)C(=S)N2CCNC(C)=O)cc1 (configuration not stated)	.
COc1cc(/C=C2\SC(=S)N(NC(=O)c3ccc(Br)cc3)C2=O)cc(OC)c1OC	.
O=c1oc2ccccc2n1Cc1cc2c(cc1Br)OCO2	.
COc1ccc(-n2nc(C(=O)N(C)c3ccccc3)c3c4ccccc4n(C)c3c2=O)cc1	-4.3
O=C(NCCCO)Nc1ccc2nc(-c3ccco3)c(-c3ccco3)nc2c1	-7.3
NC(=O)CSc1nnc(Cc2cc(=O)[nH]c(=O)[nH]2)n1-c1ccccc1	-5.03
CC(C)N(C(=O)CSc1ccccn1)c1ccccc1	.
COc1cc(/C=C2/C(=N)N3C(=NC2=O)SN=C3S(=O)(=O)C(C)C)cc(Cl)c1OC(=O)c1ccco1	.
CC(=O)Oc1ccc(N(C(C)=O)S(=O)(=O)c2ccccc2)cc1	-4.2
O=C(Nc1ncn[nH]1)c1ccco1	.
O=C(OCc1cc2cccc3c2n(c1=O)CCC3)c1cccs1	.
CCOC(=O)c1ccc(Cn2c3ccc(OC(F)(F)F)cc3c3nc4ccccc4nc32)o1	.
CC(C)(C)c1cc2ncnc(N3CCSCC3)c2s1	.
COc1ccc(-n2c(=O)cc(N3CCCC3)[nH]c2=O)cc1	.
Cc1ccc(C)c(NC(=O)c2cccs2)c1	.
COc1ccc(-n2nc(C(=O)N3CCCC3)c3c4ccccc4n(C)c3c2=O)cc1	.
O=C1S/C(=C\c2ccco2)C(=O)N1c1ccccc1	-2.4
Oc1ccc(-c2nc3ccccc3[nH]2)cc1	.
CCOc1ccc2c(c1)sc1nc(=O)c3ccncc3n12	.
SMILES	Ba CapD inh
Cc1cccc(C)c1NC(=O)C(NC(=O)c1ccc(-n2cnnn2)cc1)c1ccccc1 (configuration not stated)	.
FC(F)(F)c1cc(-c2nnc(-c3ccc(Cl)cc3)o2)cc(C(F)(F)F)c1	.
COc1ccc(CCNC(=O)c2sc3nc(C)nc(N4CCN(C)CC4)c3c2C)cc1OC	.
O=C(Nc1ccccc1)Nc1nc(-c2ccco2)cn1/N=C/c1ccccc1	.
O=C(Nc1c[nH]c2ccccc2c1=O)NC1CCCC1	.
CCN1/C(=C\C(=S)Nc2ccccc2)Sc2ccccc21	-4.4
CCN1C(=S)N(CC)C2(O)c3ccccc3C(=O)C12O (configuration not stated)	.
Cc1ccc(-n2ncc3c(=S)nc[nH]c32)cc1	.
Cc1cccc(C)c1N1CCN(S(=O)(=O)c2ccc(Cl)c(Cl)c2)CC1	.
Cc1ccc(Oc2ncccc2C(F)(F)F)c2c1CCC2	.
O=c1c2cccnc2nc(SCc2ccccc2F)n1Cc1ccccc1	.
O=C(Cn1c2ccccc2c(=O)c2cc(Cl)ccc21)NCc1ccc(F)cc1	.
CC(C)c1ccccc1NC(=O)C1CCCCC1	.
Cc1cc(/C=C2\C(=O)NC(=S)N(c3ccc(Cl)cc3)C2=O)c(C)n1-c1cc(C(=O)O)cc(C(=O)O)c1	-6.2
Nc1c(Cl)cc(C(=O)NC2CCS(=O)(=O)C2)cc1Cl (configuration not stated)	.
Cc1nc2ccc(NC(=O)c3cccc(Br)c3)cc2s1	.
C=CCN1C(=O)NC(=O)/C(=C/c2ccccc2OCc2ccc(F)cc2)C1=O	.
O=C1NC(=O)C(Nc2ccccc2C(=O)O)S1 (configuration not stated)	.
CN(Cc1ccccc1)CC(O)c1ccc2cc[nH]c2c1 (configuration not stated)	.
COc1ccc(NC(C)=O)c(C(=O)O)c1	.
O=C(Nc1ccccc1N1CCCCC1)C1CCCCC1	.
O=C1C=CC(=NS(=O)(=O)c2ccc(F)cc2)C=C1	.
COc1ccc(N(C(=O)c2ccncc2)S(=O)(=O)c2cccs2)cc1	-8.5
CC1CCCC(C)N1C(=O)NC1CCCCC1 (configuration not stated)	.
COc1ccc(OC)c(C=C2C(=O)OC(C)(C)OC2=O)c1	.
SMILES	Ba CapD inh
O=C1CCCC2=C1C(c1ccco1)c1c([nH]n(-c3ccccc3)c1=O)N2 (configuration not stated)	.
CCCCC1(C)OC(=O)C(=Cc2ccc(Br)o2)C(=O)O1 (configuration not stated)	-4.42
Cc1cccc(C)c1NC(=S)NCc1ccco1	.
COc1ccc(-c2cc(C)no2)cc1S(=O)(=O)Nc1ccc(CN2CCCCC2)cc1	.
NC(=O)c1oc2ccccc2c1NC(=O)c1cccs1	.
CNC(=O)c1cn(-c2ccccc2)c(=O)c2ccccc12	.
COc1ccc(-n2nc(C(=O)N(C)Cc3ccccc3)c3c4ccccc4n(C)c3c2=O)cc1	.
COc1cccc(-c2cc(C(F)(F)F)nc(-n3cccn3)n2)c1	-3.4
Cc1c(Cc2ccc(F)cc2)c(=O)oc2cc(OC(=O)N(C)C)ccc12	.
CN(Cc1ccccc1)S(=O)(=O)c1ccc2c(c1)oc(=O)n2C	.
C=CCSc1nc(Oc2ccc3ccccc3c2)c2sccc2n1	.
COc1ccc(CCNC(=O)C(C(C)C)N2C(=O)c3ccccc3C2=O)cc1 (configuration not stated)	-4.8
Cc1ccccc1C(=O)O/N=C1\C(=O)N(c2ccccc2)c2ccccc21	.
COC(=O)C1=NNC2C(=O)N(c3c(C)cc(C)cc3C)C(=O)C12 (configuration not stated)	.
Nc1nnc(N2CCCCC2)s1	.
N#CC1=C(SCC(N)=O)NC(=O)CC1c1ccccc1 (configuration not stated)	.
O=C(c1ccccc1)c1cc(Br)ccc1NC(=O)c1cc2ccccc2oc1=O	.
Cc1ccc(N2C(=O)C3C(c4cccc(Br)c4)OC4(C(=O)c5ccccc5C4=O)C3C2=O)cc1Cl (configuration not stated)	.
O=C(O)c1ccc2c(c1)C1C=CCC1C(c1ccc(Br)cc1)N2 (configuration not stated)	.
O=C1NC(=O)/C(=C\C=C\c2ccccc2)S1	.
CC(=O)c1ccc(S(=O)(=O)NC2CCN(Cc3ccnc4ccccc34)C2)cc1 (configuration not stated)	.
COc1ccc(C2=NN3C(C2)c2ccccc2OC3c2ccc(OC(=O)c3ccc(Br)cc3)cc2)cc1 (configuration not stated)	.
O=C(NCc1cccs1)c1cc(-c2ccco2)on1	.
c1ccc(C2=Nc3ccccc3SC2c2nc3ccccc3[nH]2)cc1 (configuration not stated)	-4.06
N=C1S/C(=C\c2ccco2)C(=O)N1c1ccc(Oc2ccccc2)cc1	.
SMILES	Ba CapD inh
CCOC(=O)Oc1c(Cl)cc2oc(=O)sc2c1Br	-5.26
CCOc1ccc(NC(=O)c2cccnc2)cc1	.
NC(CO)C(=O)N/N=C/c1ccc(O)c(O)c1O (configuration not stated)	-6.9
CC(=O)Nc1ccc2nc(NC(=O)C(C)(C)C)sc2c1	.
COc1cccc2c1Oc1ncccc1N(c1ccc(C(=O)NCc3ccc(C)o3)s1)C2	.
O=C(NN1S(=O)(=O)c2ccccc2S1(=O)=O)c1nc[nH]c1C(=O)Nc1ccccc1	.
COc1ccc(CN(Cc2ccc(OC)cc2)S(=O)(=O)c2c(C)noc2C)cc1	.
